Shown are actives, neighbours in structure and some others; about 3.8% of the full set was active somewhere.
HT1080NT lethal: kills 2HG-producing HT-1080-NT fibrosarcoma cells; HT-1080-NT fibrosarcoma viability, CellTiter-Glo ATP luminescence, 48 h; Potency, µM (doses to about 46.1 µM), most hits filed as cytotoxic; 1.6% of 360,000 active; AID 686970;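 also: NT is the 2HG producing partner of a matched IDH1 knockdown line; nearly all actives have a fitted effect of over 55% in size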
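Read-out is CellTiter-Glo luminescence after 10 minutes at room temperature, following 48 hours' compound treatment of HT-1080-NT cells (750 cells/well, RPMI, 5% FBS, 37 degrees C).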
S2 tox: reduces viability in counter-screen for ATXN expression inhibitors. S2 cells (HEK-293 line with an ATXN2-luciferase reporter) viability, CellTiter-Fluor protease fluorescence, 24 h. Potency, µM (doses to about 56.7 µM), actives largely listed as cytotoxic. 0.49% of 400,000 active. AID 651635; also: nearly all actives have a fitted effect of over 40% in size
ATXN2 expr inh: ATXN2 expression inhibition; HEK-293 ATXN2-luciferase reporter, luminescence, 24 h; Potency, µM (doses to about 57 µM), most hits filed as inhibitors; 0.72% of 360,000 active; also: nearly all actives have a fitted effect of over 55% in size
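qHTS (up to 57 uM final) was run with 24 h compound exposure of reporter cells at 37 °C. Each well was multiplexed: SteadyGlo luminescence measured ATXN2-luciferase expression after a fluorogenic Gly-Phe-AFC viability readout (25 uM final).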
HepG2 tox: counter-screen for TGF-b inhibitors: cytotoxicity in HepG2 cells | HepG2 CAGA-GFP viability, ATP luminescence, 18 h | 0.76% of 410,000 active | Potency, µM (doses to about 46.1 µM), actives largely listed as cytotoxic
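HepG2 CAGA-GFP cells (1000/well, DMEM with 1% FBS) received compound, then TGF-beta at 500 pg/mL final, and were incubated 18 hours at 37 degrees C. Viability was read by CellTiter-Glo luminescence. Media-only wells were set as complete cell-killing and DMSO as no toxicity.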
TGFb SMAD3 inh: inhibitors of TGF-b signaling. 1.2% of 410,000 active. Potency, µM (titrated, usually from 46.1 µM), most hits filed as inhibitors. HepG2 CAGA-GFP TGF-b/SMAD3 reporter, GFP fluorescence, 18 h; TGF-beta stimulated, 500 pg/mL final; also: nearly all actives have a fitted effect of over 65% in size
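Read-out: total well GFP (ex488/em500-530) summed from mean per-cell fluorescence. Cells: HEPG2 CAGA-GFP, 1% FBS DMEM, 18 h at 37 degrees C with 500 pg/mL final TGF-beta. Unstimulated wells served as the full-inhibition control; stimulated DMSO wells = 0%.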
HT1080 IDH1KD tx: toxicity to HT-1080 IDH1 knockdown cells (counter line) | HT-1080 IDH1 knockdown viability, ATP luminescence, 48 h | Potency, µM (titrated, usually from 46.1 µM), usual class: cytotoxic | 2% of 360,000 active | AID 686971
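Luminescent ATP read-out (CellTiter-Glo, 10 min at room temperature) after 48 h compound exposure at 37 °C gave viability of IDH1-knockdown HT-1080 cells. Activity was normalised to DMSO and cell-free wells, then fitted as concentration-response curves.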
A number is an active result; i = inactive; ? = inconclusive; nt = not tested or not shown; ! = not confirmed by another sample; [ ] = remark or other dose. Calls follow the shape of the dose curve; as a rule, active = well fitted curve in the direction sought with a large enough effect; inconclusive = small, poorly fitted or top-dose-only effect, or another doubt; inactive = no such curve, though single readings can be large; an effect the other way counts as inactive or inconclusive.

SMILES	HT1080NT lethal	S2 tox	ATXN2 expr inh	HepG2 tox	TGFb SMAD3 inh	HT1080 IDH1KD tx
O=C(Nc1cccc2ccccc12)c1ccc([N+](=O)[O-])o1	?	i	nt	i	?	13µM
C=C(C)Cc1c(C)c(C#N)c2[nH]c3ccccc3n2c1=O	i	i	i	i	i	16µM
Cc1cc(Sc2nc(N)ncc2[N+](=O)[O-])ncn1	5.8µM	i	i[11.3 µM]	i	10µM	6.51µM
COc1ccc(CNC(=O)C2CC(c3ccc(OC)cc3)=NO2)cc1 (stereo not given)	i	i	i	i	i	i
O=c1[nH]c(CSc2nc3ccccc3[nH]2)nc2c1cnn2-c1ccccc1	23µM	?	?	i	i	?
Cc1cccc(NC(=O)C(c2ccccc2)N2Cc3ccccc3C2=O)c1C (stereo not given)	nt	nt	nt	i	i	nt
CCNC(=O)NC(=O)COC(=O)c1ccccc1SCC(=O)NC(=O)NCC	i	i	i	i	i	29µM
COc1cc(=O)n2c(c1C(=O)NC(C)c1ccco1)CCN(Cc1cc3ccccc3o1)CC2 (stereo not given)	nt	i	nt	nt	nt	nt
O=C(O)CCn1nnc(-c2cccs2)n1	i	i	i	i	i	i
CCN(CC)c1ccc(C(=O)O)cc1	i	i	nt	i	i	i
NC(Cc1ccccc1)c1csc(Nc2nccc(C(F)(F)F)n2)n1 (stereo not given)	?	i	?	16µM	16µM	?
CC(C)(C)n1ncc2c(=O)n(Cc3cc(C(F)(F)F)ccc3Cl)cnc21	nt	nt	nt	i	i	nt
CCCCCCCCCCOCC(O)CN (stereo not given)	nt	40µM	40µM	nt	nt	nt
O=C(C[n+]1cccc2cccc(O)c21)c1ccc(Cl)cc1	nt	nt	nt	i	i	nt
COc1cc(C2c3cc4c(cc3CC3COC(=O)N32)OCO4)cc(OC)c1OC (stereo not given)	1.3µM	?	i	i	i	1.03µM
C[C@H](c1ccccc1)N1C[C@H](COCc2ccccc2)Oc2cc(N3CC[C@@H](N(C)C)C3)ccc2S1(=O)=O	i	i	i	nt	nt	i
CCC(CN)CC(C)CCNCC(O)CNCC(C)CC(CC)CN (stereo not given)	nt	i	nt	nt	nt	nt
CCOC(=O)COc1cccc2c(=O)n(CC(=O)NCc3ccc4c(c3)OCO4)ccc12	4.6µM	i	i	i	i	?
COc1ccc(OC)c(C2CC(=O)c3c([nH]c(C(=O)OC(C)C)c3C)C2)c1 (stereo not given)	5.8µM	?	i	i	i	3.3µM
Brc1csc(CN2CCc3nc(Nc4ccccc4)ncc3C2)c1	nt	?	i	i	13µM	nt
Cc1ccc(NC(=S)NC(C)CCc2ccccc2)cc1C (stereo not given)	i	i	i	i	?	i
Cc1ccc(-c2csc(N3CCC[C@@H]3C(=O)NCCn3c(C(F)(F)F)nc4ccccc43)n2)cc1	i	?	?	i	?	?
Cc1ccsc1/C=C/c1ccc2cccc(O)c2n1	12.6µM	?	i	i	?	11.2µM
COCCNc1nc(NCc2ccc(NC(C)=O)cc2)c2sc(-c3ccccc3)cc2n1	9.2µM	nt	22µM	i	?	?
O=C(NCc1cccnc1)/C(=C/c1ccc(Cl)cc1)NC(=O)c1ccccc1	i	i	i	i	i	i
SMILES	HT1080NT lethal	S2 tox	ATXN2 expr inh	HepG2 tox	TGFb SMAD3 inh	HT1080 IDH1KD tx
Cc1[nH]c2ccccc2c1/C=C/c1ccc2ccccc2n1	nt	nt	nt	10µM	i	nt
O=C(Nc1ccccc1)N(Cc1ccccc1)CC(O)C(F)(F)F (stereo not given)	i	i	i	i	i	i[9.24 µM]
COc1cc2c(cc1OC)C(=O)C(Br)CC2 (stereo not given)	?	?	nt	15.8µM	?	?
C=CCn1c(SCc2cc(C(C)=O)ccc2OCC)nc2ccccc2c1=O	?	?	i	i	?	2.31µM
Cc1cc(-c2ccc(CC(=O)Nc3ccc(-c4cccnc4)cc3)cc2)ccn1	nt	nt	i	nt	nt	nt
O=C1c2ccccc2C(=O)N1CCN1CCCCC1	i	i	i	i	i	i
Cc1ccc(S(=O)(=O)c2ccc(C)cc2)cc1	i	i	i	i	i	i

Source: PubChem BioAssay
